# Active and inactive are the calls of the source.
# How the values were obtained:
# Albumin (Bos taurus) = Albumin (Bos taurus) (UniProt P02769); experiment: compounds binding labelled BSA control protein – biochemical, small-molecule microarray, Alexa647 label, 635/667 nm fluorescence, artefact control for SMM control protein annotation, profiling panel (AID 1118); conditions: BSA-A647 binding, fluorescence 635 nm, higher = more signal;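 further: score merges 667 nm emission intensity and signal-to-noise per printed compound spot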
# Sequence of Albumin (Bos taurus) (P02769 whole entry, looked up): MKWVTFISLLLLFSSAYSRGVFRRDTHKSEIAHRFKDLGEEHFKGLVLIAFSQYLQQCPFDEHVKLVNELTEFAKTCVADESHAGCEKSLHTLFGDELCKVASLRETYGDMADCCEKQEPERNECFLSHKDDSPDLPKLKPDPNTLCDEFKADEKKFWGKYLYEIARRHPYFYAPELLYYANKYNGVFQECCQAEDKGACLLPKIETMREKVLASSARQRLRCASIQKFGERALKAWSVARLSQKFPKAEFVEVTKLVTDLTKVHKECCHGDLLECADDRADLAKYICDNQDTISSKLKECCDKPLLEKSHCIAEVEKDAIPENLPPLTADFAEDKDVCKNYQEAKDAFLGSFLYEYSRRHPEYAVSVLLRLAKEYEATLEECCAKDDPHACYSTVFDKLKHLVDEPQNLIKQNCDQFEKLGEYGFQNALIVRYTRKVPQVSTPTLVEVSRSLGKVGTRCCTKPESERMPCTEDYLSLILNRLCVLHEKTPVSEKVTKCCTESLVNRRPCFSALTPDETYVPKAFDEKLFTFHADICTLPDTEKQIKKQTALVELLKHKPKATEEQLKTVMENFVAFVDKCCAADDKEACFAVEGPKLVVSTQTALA
# [1] = probe aXIP binding to arrayed compounds – biochemical, NeuroSMM set, 635/667 nm fluorescence, primary screen (AID 1119); conditions: small-molecule microarray, higher = more signal, called active from +8 up or from −8 down;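 further: probe is the protein aXip251-270 applied at 1 µg/mL to compound-printed slides; binding of probe to printed compounds measured as 667 nm fluorescence plus signal to noise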
# [2] = probe aNOTCH3 binding on compound microarray – biochemical, small-molecule microarray, 635/667 nm fluorescence, primary screen (AID 1120); conditions: higher = more signal;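 further: probe is a biotin-tagged antibody raised against NOTCH3 rather than NOTCH3 protein; score merges spot fluorescence near 667 nm with spot signal to noise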
# [3] = probe aNOTCH2 binding on compound microarray – biochemical, small-molecule microarray, 635/667 nm fluorescence, primary screen (AID 1121); conditions: higher = more signal;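 further: score merges feature fluorescence read at 667 nm with its signal to noise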
# [4] = molecular target: Carbonic anhydrase 2 (Homo sapiens) (UniProt P00918); experiment: compounds binding carbonic anhydrase 2 – biochemical, small-molecule microarray, Alexa647-labelled CAII, profiling panel (AID 1122); conditions: CAII-A647 binding fluorescence, higher = more signal
# [5] = COS7 lysate on small-molecule microarray, probe aHis, 635 nm (AID 1123); conditions: COS7 cell lysate, fluorescence, higher = more signal;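 further: z-score combines 667nm fluorescence intensity with signal-to-noise per printed compound spot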
# [6] = probe aLAP1 signal on lysate-treated microarray – cell lysate, small-molecule microarray, COS7 lysate, primary screen (AID 1124); conditions: probe aLAP1, fluorescence, higher = more signal;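 further: lysate comes from COS7 cells expressing LAP1 and is applied at 0.3 µg/mL; score merges spot fluorescence near 667 nm with signal-to-noise over triplicate slides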
# Sam68 (KHDRBS1) = experiment: compounds binding KHDRBS1 protein – biochemical, small-molecule microarray, 635 nm fluorescence, primary screen (AID 1125); conditions: higher = more signal;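 further: score merges 667 nm channel intensity with signal to noise over triplicate slides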
# [7] = test system: Chordin-like protein 2 (CHRDL2); experiment: compounds binding chordin-like 2 – biochemical, small-molecule microarray, 635 nm fluorescence, primary screen (AID 1126); conditions: fluorescence 635 nm, higher = more signal;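 further: printed compound slides probed with Chrdl2 protein at 4 µg/mL for 1 h at 4 C; score merges 667 nm emission intensity with signal to noise over three replicate slides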
# [8] = molecular target: Concanavalin-A (Canavalia ensiformis) (UniProt P02866); experiment: compounds binding concanavalin A lectin – biochemical, small-molecule microarray, Alexa647 label, 635 nm, artefact control for SMM control protein annotation, primary screen (AID 1127); conditions: ConA-A647 binding fluorescence, higher = more signal;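 further: z combines 667 nm emission intensity with signal-to-noise across three replicate slides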
# Sequence of Concanavalin-A (Canavalia ensiformis) (P02866 whole entry, looked up): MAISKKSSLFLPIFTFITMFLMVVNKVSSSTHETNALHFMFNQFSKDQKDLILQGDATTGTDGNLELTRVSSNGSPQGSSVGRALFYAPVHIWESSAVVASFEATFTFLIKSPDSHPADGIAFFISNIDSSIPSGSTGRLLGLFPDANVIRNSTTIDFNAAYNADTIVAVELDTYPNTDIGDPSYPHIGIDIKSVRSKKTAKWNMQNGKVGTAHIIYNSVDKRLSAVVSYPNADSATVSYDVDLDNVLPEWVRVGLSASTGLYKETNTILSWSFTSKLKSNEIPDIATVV
SMILES,composite z-score (Albumin (Bos taurus)),composite Z-score [1],composite z-score [2],composite z-score [3],composite z-score [4],composite z-score [5],composite z-score [6],composite z-score (Sam68 (KHDRBS1)),composite z-score [7],composite z-score [8]
C=CCC(OC(C)=O)[C@@H]1[C@@H](N(Cc2cc3ccccc3o2)C(=O)c2ccc(C)cc2)c2cc(OCCCO)ccc2N1C(=O)c1ccc(-c2ccccc2)cc1 (stereo not given in full),-0.0944,0.0882 (inactive),0.102,-0.18,0.0677,0.263,-0.161,0.318,0.073,-0.0198
CN1C(=O)C2C(C1=O)C1C=C(c3ccc(CO)cc3)C2C(C2CC2)N1Cc1cc2c(cc1Br)OCO2 (stereo not given),1.03,1.55 (inactive),0.211,0.109,0.786,3.13,0.863,1.3,0.258,1.16
CN(C)CCCCCCNC(=O)[C@@H]1C[C@@H]2C(=O)NCC(=O)N2[C@@H]1c1cccc(OCCO)c1,-0.615,1.04 (inactive),0.113,-0.0519,0.63,2.54,0.212,1.3,1.35,1.22
COCCCNC(=O)[C@@]1(Sc2ccc(C)cc2)CC(=O)N(Cc2ccccc2)[C@@H]1c1ccc(CO)cc1,0.146,0.201 (inactive),-0.689,-0.134,0.534,2.54,0.378,0.0145,-0.21,-0.668
COC(=O)[C@@]1(Cc2ccc(F)cc2)[C@H]2c3cc(C(=O)N4CCCC4)n(Cc4ccc(Cl)c(C(F)(F)F)c4)c3C[C@H]2CN1C(=O)c1ccccc1,1.02,0.267 (inactive),1.53,0.853,0.801,2.89,1.31,1.33,-0.804,1.16
[N-]=[N+]=NCc1ccccc1[C@H]1OC(c2ccc(OCCCO)cc2)=N[C@@]1(Cc1ccccc1)C(=O)NCC(O)CO (stereo not given in full),0.691,0.0638 (inactive),0.506,-0.0013,0.76,3.42,0.941,0.966,-0.609,-0.0213
COCCOC(=O)N1C(=O)[C@@]2(c3ccccc31)[C@H](C(=O)N1CCCCCCC1)[C@H]1C(=O)O[C@H](c3ccccc3)[C@H](c3ccccc3)N1[C@@H]2c1ccccc1OCCO,0.911,3.89 (inactive),1.5,0.699,0.838,3.32,1.19,1.29,1.32,1.2
CCOC(=O)C[C@H]1[C@H](OC(=O)c2cc3ccccc3oc2=O)[C@@H](NC(=O)c2ccc3ccccc3c2)c2cc(OCCCO)ccc2N1C(=O)c1ccccc1,0.342,0.465 (inactive),0.0745,-0.123,0.571,0.224,0.334,1.29,0.234,0.275
CCOC(=O)C1=CC[C@@H](c2cccc(Cl)c2)N(S(=O)(=O)c2ccc(C)cc2)[C@H]1c1ccc(C#N)cc1,1.01,0.272 (inactive),0.159,0.0747,0.728,2.86,0.668,1.29,-0.0727,1.11
C[C@H]1C2[C@H](Cc3ccccc3)NC(=O)[C@]23C(=O)N[C@H](Cc2ccccc2)C(=O)N[C@H](Cc2ccccc2)C(=O)NC/C=C/CCC/C=C/C3[C@@H]2O[C@]12C (stereo not given in full),0.63,0.312 (inactive),-0.246,-0.115,0.312,1.25,0.338,0.179,0.8,0.472
O=C1C2C=CC(C(O)c3ccc(-c4ccccc4)s3)N(Nc3ccccc3F)C2C(=O)N1c1ccccc1 (stereo not given),0.822,0.446 (inactive),0.113,0.149,0.69,2.09,0.335,1.29,-0.0798,1.12

# Source: PubChem BioAssay
